Hit rate of the full screen: of about 310,000 compounds, about 14,000 (4.5%) showed an effect of 50% or more. The effect is printed as a negative number. What follows is part of a selection rich in strong results, with near analogues and random picks from the rest.
Biological target: human ether-à-go-go-related gene (hERG) potassium channel (human, UniProt Q12809)
Assay: primary screen, population patch clamp on CHO cells stably expressing hERG; higher = less effect of the substance
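Also: peak tail current of the secondary pulse compared with the same well before compound.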

Sequence of human ether-à-go-go-related gene (hERG) potassium channel (Q12809 whole entry, looked up): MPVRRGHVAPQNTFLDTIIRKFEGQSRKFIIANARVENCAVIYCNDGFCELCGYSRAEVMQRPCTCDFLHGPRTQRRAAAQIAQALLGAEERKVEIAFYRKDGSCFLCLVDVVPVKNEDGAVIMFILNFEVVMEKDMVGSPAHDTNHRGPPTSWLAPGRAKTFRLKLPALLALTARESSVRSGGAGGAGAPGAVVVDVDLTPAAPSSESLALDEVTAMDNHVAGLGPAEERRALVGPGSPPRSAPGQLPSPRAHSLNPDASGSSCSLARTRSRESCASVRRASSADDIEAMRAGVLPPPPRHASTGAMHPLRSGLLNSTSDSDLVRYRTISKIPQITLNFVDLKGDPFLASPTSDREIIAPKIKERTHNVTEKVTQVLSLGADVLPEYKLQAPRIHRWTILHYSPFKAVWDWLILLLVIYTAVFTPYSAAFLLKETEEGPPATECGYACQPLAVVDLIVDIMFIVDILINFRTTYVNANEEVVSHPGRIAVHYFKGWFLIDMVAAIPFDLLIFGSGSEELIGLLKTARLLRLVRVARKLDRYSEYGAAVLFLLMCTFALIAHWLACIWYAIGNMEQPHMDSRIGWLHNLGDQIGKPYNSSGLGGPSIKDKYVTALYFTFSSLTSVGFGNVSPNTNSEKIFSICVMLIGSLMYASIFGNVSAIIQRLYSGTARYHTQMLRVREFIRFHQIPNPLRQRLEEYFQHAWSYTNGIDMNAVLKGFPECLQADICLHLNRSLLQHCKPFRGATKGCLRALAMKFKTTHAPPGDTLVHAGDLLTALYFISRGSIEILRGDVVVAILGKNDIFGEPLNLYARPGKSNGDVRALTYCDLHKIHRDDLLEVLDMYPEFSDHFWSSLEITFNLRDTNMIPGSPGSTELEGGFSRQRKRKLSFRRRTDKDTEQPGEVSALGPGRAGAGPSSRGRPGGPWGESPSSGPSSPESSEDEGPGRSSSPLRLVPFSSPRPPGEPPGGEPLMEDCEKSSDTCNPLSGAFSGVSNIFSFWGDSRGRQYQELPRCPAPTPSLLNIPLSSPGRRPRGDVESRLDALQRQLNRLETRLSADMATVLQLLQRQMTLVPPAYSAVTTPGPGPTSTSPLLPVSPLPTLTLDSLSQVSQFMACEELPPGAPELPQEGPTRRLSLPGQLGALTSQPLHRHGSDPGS

Compound | hERG current change (%, negative = inhibition) at 10uM [%]
COCc1ccc(C(=O)N(C)CC2CCCN(CCc3ccc(OC)cc3)C2)o1 (centres unmarked) | -69.5
Cn1cnc([N+](=O)[O-])c1Sc1ccc([N+](=O)[O-])cc1 | -62.1
CCCn1c(N2CCN(Cc3cccc(C)c3)CC2)nc2c1c(=O)[nH]c(=O)n2C | -53
COc1ccc(CCNC(=O)c2ccc3c(=O)n(Cc4ccco4)c(=S)[nH]c3c2)cc1OC | 17.2
CC(=O)N1CCc2cc(S(=O)(=O)NC(CC(C)C)C(=O)N3CCc4ccccc4C3)ccc21 (centres unmarked) | -26.8
CS(=O)(=O)NNC(=O)Cn1nnc(-c2cc(C(F)(F)F)cc(C(F)(F)F)c2)n1 | 19.7
O=[N+]([O-])c1ccc(N2CCCCC2)c2ncccc12 | -23.7
CC(C)CCNC(=O)COc1ccc(C(=O)c2ccccc2)cc1 | -23.8
Br.CCn1c(=N)n(CC(=O)C(C)(C)C)c2ccccc21 | -21.1
CCOC(=O)N1CCN(C(=O)c2ccc(NS(C)(=O)=O)cc2)CC1 | -5.65
CC(NC(=O)c1cc(F)c(F)c(F)c1F)c1ccc(-n2ccnc2)cc1 (centres unmarked) | -65.2
Cn1c(=O)c2c(nc(Sc3ncccn3)n2Cc2ccccc2Cl)n(C)c1=O | -8.1
CSc1ccc(CCNC(=O)c2cc(-c3ccccc3)c(N3CCOCC3)s2)cc1 | -1.02
Br.Cc1ccccc1Cn1c(=N)n(CC(=O)c2ccc([N+](=O)[O-])cc2)c2ccccc21 | -32.6
C/C(=C1/SC(=S)N(CCC(=O)O)C1=O)c1ccc(O)cc1 | 9.74
Cc1ccc(C(=O)c2c3ccc([N+](=O)[O-])cc3[n+]([O-])n2CCC[NH3+])cc1.O=C([O-])C(F)(F)F | -65.4
CC1(C)CC(N2CCN(c3ccccc3)CC2)=CC(=[N+]2CCCC2)C1.[I-] | -15.3
COc1ccc(C(=O)Nc2cc(-c3nn4c(C)nnc4s3)ccc2C)cc1 | -41.8
Cc1ccc(CSc2nc3ccncc3n2CC(=O)Nc2cc(C)cc(C)c2)cc1 | 7.38
O=C(NCC(c1cccnc1)N1CCN(c2ccccc2)CC1)Oc1ccccc1 (centres unmarked) | -19.2
CCNC(=S)N1CCN(CCN=CC2=C(O)CC(C)(C)CC2=O)CC1 | -9.75

Compound | hERG current change (%, negative = inhibition) at 10uM [%]
COCCn1c(=O)[nH]c2cc(C(=O)NCCN3CCN(c4cccc(Cl)c4)CC3)ccc2c1=O | 12.8
COc1ccc(OCc2nnc(SCC(=O)Nc3cccc(C(C)=O)c3)o2)cc1 | 4.32
CC(=O)N1CCC(=NNC(=O)CSc2cc(C)c(Br)cc2C)CC1 | 6.38
Cc1nnc(SCc2cc(=O)[nH]c(/N=C(\N)Nc3ccccc3Sc3ccccc3)n2)s1 | -11.1
CCCCNC(=O)N1CCN(Cc2ccc(F)cc2)CC1 | -11.3
COc1ccc(CNC(=O)C(C)N2CCN(c3ccc(C(C)=O)cc3)CC2)cc1 (centres unmarked) | -55.1
NC(=O)CC1Nc2cccc3cccc(c23)NC1=O (centres unmarked) | 8.93
Fc1ccc(-c2csc(N3CCSCC3)n2)cc1 | 17.6
CCn1cc(CN2CCc3c([nH]c4ccccc34)C2c2ccc(F)c(OC)c2)c(C)n1 (centres unmarked) | 6.94
Cc1ccc(S(=O)(=O)NCCNC(=O)c2ccc(C)nc2)cc1 | -72
COc1ccc(NC(=O)/C(=C/c2cccs2)NC(=O)c2ccco2)cc1 | -21.1
Cc1ccc(OCc2nc(C#N)c(N3CCCCC3)o2)cc1 | -4.24
Cc1c(Cl)cccc1NC(=O)NN1CCN(C)CC1 | -0.937
CC(=O)NCCC(=O)N(C)CC1CCN(CCc2cccc(C(F)(F)F)c2)CC1 | 2.52
O=C(Cc1ccccc1)N1CCN(Cc2ccc(F)cc2)CC1.O=C(O)C(=O)O | 2.38
COc1cc(OC)cc(C(=O)OCCNC(=O)Cn2cnc3c2c(=O)n(C)c(=O)n3C)c1 | 0.82
Oc1ccc(N2CCN(CC(O)c3ccccc3)CC2)cc1 (centres unmarked) | 10.4
Cc1cc(=O)[nH]c2c1cnn2Cc1ccccc1 | 3.72
Cc1ccc(/C=N/N2CCN(C3c4ccccc4-c4ccccc43)CC2)s1 | 0.486
COc1nnc(-c2ccc(N3CCOCC3)c(NC(C)=O)c2)c2ccccc12 | -1.4
CCN1CCN(c2nc3c(C)cccn3c(=O)c2/C=C(\C#N)S(=O)(=O)c2ccc(Cl)cc2)CC1 | -44.9

Compound | hERG current change (%, negative = inhibition) at 10uM [%]
CC(=O)c1ccc(N2C(=O)C3C4C=CC(CC4)C3C2=O)cc1 (centres unmarked) | 13.6
O=[N+]([O-])c1ccc(C2CN=C(Nc3ccccc3)S2)cc1 (centres unmarked) | -60.2
Cc1cc(C(=O)NC(C)c2ccccc2)c2cc(F)ccc2n1 (centres unmarked) | 3.06
c1ccc(-c2nc(C3CCCCC3)c3ccccc3n2)cc1 | 10.7
CCOC(=O)N1CCN(c2cc3nccnc3cc2F)CC1 | -12.5
CCOc1ccc(CN2CCC(Cc3ccccc3)CC2)cc1 | -78.3
Cc1cc(C(=O)Nc2ncn(Cc3ccc(F)cc3)n2)ccc1[N+](=O)[O-] | -51.7
O=C1CCCN1CN(C(=O)c1ccc2c(c1)OCO2)c1cccc(Cl)c1 | -7.64
C[C@H](NC(=O)N1CCn2c1nc1ccccc12)C(=O)NCC1CCCO1 (some centres unmarked) | 20.8
CSc1ccccc1NC(=O)c1c(Br)cnn1C | -1.39
O=C1c2cccc3cccc(c23)C(=O)N1OS(=O)(=O)c1ccc(Br)cc1 | 24.2
O=C(O)c1nccnc1C(=O)Nc1ccc(Oc2c(Cl)cccc2Cl)nc1 | -26.1
CC(=O)N1CCN(c2ccc(NC(=O)c3ccc(F)cc3)cc2)CC1 | -57.7
Cc1ccc(NS(=O)(=O)c2ccc(C(=O)NCc3cccnc3)cc2)cc1 | -4.14
COc1ccccc1NC(=O)/C(=C/c1ccncc1)NC(=O)c1ccccc1 | -10.6
Cc1cccc(C)c1NC(=S)N(CCN1CCCCCC1)Cc1ccco1 | -34.9
Cc1ccccc1C(=O)NCC(c1ccco1)N1CCc2ccccc21 (centres unmarked) | -55.7
O=C(NCCc1cccc(C(F)(F)F)c1)C1CCC(=O)N(CCc2cccc(F)c2)C1 (centres unmarked) | -56.8
CCO[C@@H]1OC(C(=O)O)=C[C@H](C)[C@H]1CCCO | 20.7
CCOC(=O)CNC(=O)CSc1ccc(-c2nc3ccccc3[nH]2)cn1 | -6.35
COc1cccc(CN2CCCCC2c2cccnc2)c1 (centres unmarked) | 3.01

Compound | hERG current change (%, negative = inhibition) at 10uM [%]
CC(C)CCN1C(=O)c2ccc(C(=O)OCC(=O)N(C)C3CCS(=O)(=O)C3)cc2C1=O (centres unmarked) | -8.41
Cc1ccc2c(c1)c1c(n2CC(O)CN2CCCCCC2)CCCC1.Cl (centres unmarked) | -65.6
COCCN(CC(=O)Nc1cc(Cl)ccc1-n1cncn1)Cc1nc2ccccc2c(=O)[nH]1 | -43
CC(=O)c1ccc(NC(=O)Nc2ccc(Br)cc2C)cc1 | 22.3
COc1cc(CN2CCN(Cc3ccc(C)cc3)C(CCO)C2)ccc1O (centres unmarked) | -19.6
CCOC(=O)c1c(CN2CCOCC2)n(-c2ccccc2)c2ccc(O)cc12 | -69.2
CCOC(=O)C(=CNc1cccnc1Oc1ccc(C)c2c1CCC2)C(=O)OCC | -5.67
O=C1CCCCC1Sc1nnc(Nc2ccccc2)s1 (centres unmarked) | -7.47
CCn1cc(C(=O)NCCCN2CCCC(C)C2)c(=O)c2cc(S(=O)(=O)N3CCc4ccccc4C3)ccc21 (centres unmarked) | -75.7
COc1ccc(CCNC(=O)C2CC3Cn4c(nc5cc(Cl)c(Cl)cc54)C3N2C)cc1 (centres unmarked) | -23.5
COc1cc(/C=N\NC(=O)c2cccnc2)ccc1OC(=O)c1ccccc1Cl | -7.3
Cc1ccc(NC(=O)CCc2nnc(SCC(=O)Nc3ccccc3C)n2C)cc1Cl | 14.5
Cl.ON=C1c2cc(OCCN3CCCCC3)ccc2-c2ccc(OCCN3CCCCC3)cc21 | -58.1
NNC(=O)c1ccc(Cn2cccn2)o1 | 5.58
O=C(c1ccc([N+](=O)[O-])o1)N1CCN(Cc2ccccc2)CC1 | 2.99
Cc1ccc(COc2ccsc2C(=O)NNC(N)=S)cc1 | 19.9
COc1ccc(CN2C(=O)c3cccnc3C2=O)cc1S(=O)(=O)N(C)Cc1ccco1 | -13.3
CCOc1ccc(NC(=O)Nc2cc(-c3ccccc3)sc2C(=O)OC)cc1 | -4.41
Br.CCCCCCCn1c(=N)n(CC(=O)c2ccco2)c2ccccc21 | -70.6
Cl.O=C(OC1CCN(CCCl)CC1)C(c1ccccc1)c1ccccc1 | 11

From publication PMC4336329 (PLoS ONE, 2015)
